# Measurements published in PubChem BioAssay AID1964107 (National Center for Advancing Translational Sciences (NCATS), 2024).
# Among all 31,000 compounds or so, about 360 (1.2%) were called active. Another 8% or so got no clear call; they are omitted. The call rests on the fitted dose curve. The entries come from a sample that favours actives as a whole.
# Target: Polyprotein P1234 (Chikungunya virus (strain S27-African prototype)) (UniProt Q8JUX6)
# Test: Primary qHTS for inhibitors of NSP2Pro chikungunya virus (CHIKV); further: nearly all actives have a fitted effect of over 60% in size
# Details: FRET peptide cleavage, fluorescence 1 h; series mostly up to 24.9 µM; activity change, negative = inhibition: at the top concentration
# Source text: PI: Natalia J. Martinez Ph.D. National Center for Advancing Translational Sciences (NCATS), National Institute of Health (NIH), Rockville, Maryland Chikungunya virus (CHIKV) is a mosquito-borne RNA virus that has emerged as one of the most important global arboviral threats in the last decade. Although the first CHIKV vaccine has recently been FDA approved for use in healthy adults at increased risk, to date, there are no available antiviral drugs for CHIKV infection. CHIKV nsP2 protease plays a crucial role in the processing of the viral polypeptide precursor to release enzymes required for viral replication, thus making it a promising drug target for antiviral discovery. Here, we established a high-throughput pipeline to identify small molecule inhibitors of nsP2 proteolytic activity. The pipeline is composed of a suite of 1,536-well in vitro assays to support quantitative high-throughput (qHTS) screening campaigns. Specifically, we developed a fluorescence resonance energy transfer (FRET)-based assay using a fluorogenic peptide substrate encompassing an endogenous cleavage site and purified recombinant protease domain (nsP2pro). Using this assay, we interrogated ~37,000 small molecules, including those in drug repurposing libraries as well as chemically diverse and medicinal chemistry-friendly compounds. Hits were selected for follow-up validation against full-length nsP2 and an additional peptide. FRET-based 1,536-well assays for papain, hepatitis C virus NS3-4A, and human furin proteases were implemented to characterize compound selectivity. […] Novel compounds were identified to be potential nsP2 inhibitors and molecular docking analyses were performed to explain the binding mode of selected hits. In vitro antiviral activity was evaluated for a subset of compounds using a high-throughput CHIKV infection assay. To our knowledge, the pipeline presented here is unprecedented for CHIKV antiviral discovery research.
# PROTOCOL TABLE (as described by Inglese J, Shamu CE and Guy RK. 2007) SEQUENCE No. (e.g., 1, 2, 3, etc.); […] (e.g., Cells, Incubation, Reagent, etc.); VALUE; DESCRIPTION. 1; Control / Compound; 20 nL; Echo 655 acoustic dispenser, Greiner 1536-well solid bottom black plate. 2; Enzyme; 4 uL; BioRAPTR FRD liquid dispenser (Beckman Coulter). 3; Incubation; 15 min; room temperature. 4; Reagent; 4 uL; 2.5 uM Peptide 2 substrate. 5; Incubation; 1 hr; room temperature. 6; Detection; Fluorescence; WiewLux microplate reader (PerkinElmer), 525 nm excitation, 598/25 nm emission. NOTES (numbers refer to sequence numbers above). 1. Briefly, 20 nL DMSO, positive control ZnAc (20nM final concentration), and test compounds were transferred into a 1,536-well solid bottom black plate (789176-F, Greiner One) via Echo 655 acoustic dispenser (Beckman Coulter). For primary screens, compounds were tested at 7 concentrations, 1:3 dilution points ranging from 25 uM to 34 nM. Follow-up confirmatory screens were carried out at 11 concentrations, 1:3 dilution points from 25 uM to 0.42 nM. 2. Four uL nsP2pro enzyme mix (150 nM final concentration) in 10 mM Tris-HCl pH 8.0 with 0.01% Tween 20 assay buffer was dispensed into the plate using a BioRAPTR FRD liquid dispenser (Beckman Coulter). 3. The plate was incubated at room temperature (protected from light) for 15 min 4. Four microliter of peptide 2 substrate (2.5 uM final concentration) in assay buffer was added to the plate. 5. After 1 hour, plates were immediately read on a ViewLux high-throughput CCD imager (Exposure = 10 sec, Gain = High, Speed = Slow, Binning = 2X). The above assay was also incorporated in the NCATS HTS facility41, which allowed for robotic liquid and compound dispensing, microplate handling, and fluorescence reading.. REFERENCE: Inglese J, Shamu CE and Guy RK, Reporting data from high throughput screening of small molecule libraries, Nature Chemical Biology, 2007, 3(8): 438-441. doi.org/10.1038/nchembio0807-438.
# On the % scale 0 is the no-effect control and ±100 the full control effect.
# Polyprotein P1234 (Chikungunya virus (strain S27-African prototype)), sequence (Q8JUX6 whole entry, looked up): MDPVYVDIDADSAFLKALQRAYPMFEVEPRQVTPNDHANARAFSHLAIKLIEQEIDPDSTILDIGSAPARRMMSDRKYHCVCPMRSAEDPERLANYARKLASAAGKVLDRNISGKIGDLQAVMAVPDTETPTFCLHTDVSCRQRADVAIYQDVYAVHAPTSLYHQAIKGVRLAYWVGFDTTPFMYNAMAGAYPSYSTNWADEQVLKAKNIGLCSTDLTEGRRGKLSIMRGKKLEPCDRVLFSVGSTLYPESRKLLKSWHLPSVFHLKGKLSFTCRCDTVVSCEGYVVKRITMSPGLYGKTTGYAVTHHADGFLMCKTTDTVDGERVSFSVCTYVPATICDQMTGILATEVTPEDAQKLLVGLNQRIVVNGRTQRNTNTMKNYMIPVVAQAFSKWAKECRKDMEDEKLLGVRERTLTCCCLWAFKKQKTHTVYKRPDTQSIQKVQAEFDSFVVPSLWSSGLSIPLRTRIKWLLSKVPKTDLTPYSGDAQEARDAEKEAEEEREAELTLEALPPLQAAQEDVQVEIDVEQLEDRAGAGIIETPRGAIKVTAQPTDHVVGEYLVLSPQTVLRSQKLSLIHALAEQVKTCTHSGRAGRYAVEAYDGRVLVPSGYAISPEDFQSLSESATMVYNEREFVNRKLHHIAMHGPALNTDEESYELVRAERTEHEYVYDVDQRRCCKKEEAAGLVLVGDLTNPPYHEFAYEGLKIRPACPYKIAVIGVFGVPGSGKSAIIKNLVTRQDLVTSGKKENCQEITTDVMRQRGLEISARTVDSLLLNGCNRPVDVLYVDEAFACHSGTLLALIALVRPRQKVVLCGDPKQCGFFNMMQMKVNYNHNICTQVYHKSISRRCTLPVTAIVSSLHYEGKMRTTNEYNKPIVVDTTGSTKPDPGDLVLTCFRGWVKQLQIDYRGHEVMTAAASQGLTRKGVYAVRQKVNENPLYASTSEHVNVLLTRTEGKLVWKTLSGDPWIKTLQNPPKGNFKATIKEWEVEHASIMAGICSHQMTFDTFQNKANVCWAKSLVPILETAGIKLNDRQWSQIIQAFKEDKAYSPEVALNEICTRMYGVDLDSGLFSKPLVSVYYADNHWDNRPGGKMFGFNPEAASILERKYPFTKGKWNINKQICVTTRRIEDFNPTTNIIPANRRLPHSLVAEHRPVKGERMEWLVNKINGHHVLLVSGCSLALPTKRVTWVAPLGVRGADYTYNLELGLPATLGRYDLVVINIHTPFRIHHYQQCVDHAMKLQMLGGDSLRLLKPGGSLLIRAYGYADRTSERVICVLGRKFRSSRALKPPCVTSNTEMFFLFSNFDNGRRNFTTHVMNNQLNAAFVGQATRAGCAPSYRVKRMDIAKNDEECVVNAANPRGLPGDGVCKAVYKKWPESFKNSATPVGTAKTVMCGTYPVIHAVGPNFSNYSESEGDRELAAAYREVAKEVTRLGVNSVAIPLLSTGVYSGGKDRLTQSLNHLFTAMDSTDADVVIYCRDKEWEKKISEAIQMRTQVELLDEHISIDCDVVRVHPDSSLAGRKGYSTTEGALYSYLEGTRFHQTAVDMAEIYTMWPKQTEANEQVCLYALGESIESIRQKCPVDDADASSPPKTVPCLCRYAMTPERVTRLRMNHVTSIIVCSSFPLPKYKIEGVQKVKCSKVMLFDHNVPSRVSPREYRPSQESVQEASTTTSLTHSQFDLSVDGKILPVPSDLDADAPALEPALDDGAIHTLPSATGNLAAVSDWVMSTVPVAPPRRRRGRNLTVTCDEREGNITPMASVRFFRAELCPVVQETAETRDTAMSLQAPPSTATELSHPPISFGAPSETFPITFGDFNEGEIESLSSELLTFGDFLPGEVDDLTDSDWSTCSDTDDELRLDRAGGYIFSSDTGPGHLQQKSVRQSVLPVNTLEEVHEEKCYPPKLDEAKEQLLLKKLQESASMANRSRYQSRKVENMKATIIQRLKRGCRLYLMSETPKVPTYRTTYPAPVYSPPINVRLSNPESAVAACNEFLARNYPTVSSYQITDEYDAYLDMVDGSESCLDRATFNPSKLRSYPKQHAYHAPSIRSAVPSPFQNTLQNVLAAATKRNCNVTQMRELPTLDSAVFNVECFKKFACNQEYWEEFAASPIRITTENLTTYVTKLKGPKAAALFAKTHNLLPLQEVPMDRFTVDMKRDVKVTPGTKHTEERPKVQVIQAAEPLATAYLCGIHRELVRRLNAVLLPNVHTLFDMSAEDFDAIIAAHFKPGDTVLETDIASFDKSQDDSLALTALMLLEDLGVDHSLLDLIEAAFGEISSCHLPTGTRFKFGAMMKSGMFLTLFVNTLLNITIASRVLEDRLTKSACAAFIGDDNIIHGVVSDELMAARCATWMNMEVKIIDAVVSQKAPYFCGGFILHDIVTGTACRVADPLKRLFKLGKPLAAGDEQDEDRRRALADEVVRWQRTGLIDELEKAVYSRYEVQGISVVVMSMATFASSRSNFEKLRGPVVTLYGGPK
Compound,"activity change, negative = inhibition",outcome
CC(=O)c1ccc(NS(=O)(=O)c2ccc(-c3cc(C)no3)s2)cc1,-10.1% (inactive),–
Cc1ccc(OCCn2c(CCNC(=O)c3ccccc3)nc3ccccc32)cc1,–,inactive
NC(=O)c1noc([C@H](CCCC2CCCCC2)CC(=O)NO)n1,-15.7% (inactive),–
O=C(CSc1oc(-c2ccc(F)cc2)nc1S(=O)(=O)c1ccc(Br)cc1)NC1CCCCC1,–,inactive
CCC(C)C(=O)O[C@H]1[C@@H](OC(=O)c2ccoc2)C[C@](C)(O)[C@]23OC(C)(C)[C@H](C[C@H](OC(=O)c4ccoc4)[C@]12COC(C)=O)[C@H]3OC(C)=O (stereo partly specified),-3.85% [at 10 µM] (inactive),–
CCOc1ccc(CCNC(=O)c2cc3ccccc3n2Cc2cccc(C)c2)cc1OCC,-6.04% (inactive),–
CCc1nc(-c2ccc(OC3CCN(C(=O)Cc4c[nH]c5ccccc45)C3)cc2)no1 (stereo unspecified),-4.97% (inactive),–
Cn1nnnc1Sc1ncnc2scc(-c3ccccc3[N+](=O)[O-])c12,-0.0419% (inactive),–
CCc1ccc(C(=O)CC2(O)C(=O)N(CCc3ccccc3)c3ccc(Br)cc32)cc1 (stereo unspecified),-13.5% (inactive),–
Cc1cc(C(=O)Nc2cccc(C(F)(F)F)c2)c2c(C)nn(-c3cccc(F)c3)c2n1,46.5% (inactive),–
COc1ccc(Cc2ncc3c(n2)CN(C(=O)c2ccc(OC)c(O)c2)C3)cc1,4.72% (inactive),–
Cc1cnn(CCC(=O)N2CCC3(CCNCC3)CC2)c1,-10.6% (inactive),–
O=[S+]([O-])(c1ccc2c(c1)OCCO2)N1CCN([S+](=O)([O-])c2c(Cl)cc(Cl)cc2Br)CC1,-5.69% (inactive),–
Cn1c(C(=O)N2CCC(C(=O)N3CCN(c4ccccc4)CC3)CC2)cc2sccc21,3.22% (inactive),–
O=C(c1nc(-c2ccsc2)c2cnccn12)N1CCCC1,-15.1% [at 39.2 µM] (inactive),–
CC(C)NC(=O)c1nn(-c2ccccc2F)nc1CO,–,inactive
COCc1nc(C2CC(N)C2)cc(N2CCC(Cn3cccn3)CC2)n1 (stereo unspecified),-3.16% (inactive),–
COc1ccc(NC(=O)CSc2nnc(-c3nnn(-c4ccc(F)cc4)c3C)o2)cc1,-14.4% (inactive),–
O=C(Nc1nc(-c2ccccc2)cs1)c1ccncc1NS(=O)(=O)c1ccc(Cl)cc1,2.25% (inactive),–
O=C(N[C@@H]1CCOC[C@H]1OCCO)c1ccc2c(c1)ncn2CCO,-3.4% (inactive),–
COc1ccc(C2=NS(=O)(=O)N(C)C(C(=O)NC(C)c3ccccc3)=C2)cc1 (stereo unspecified),-13.3% (inactive),–
Cc1c(Cl)cccc1NC(=O)N1CCN(C(=O)c2nsc3ccccc23)CC1,-22.7% (inactive),–
CC(C)Oc1cccc(-c2cnc(N3CCC(C(N)=O)CC3)s2)c1,0.0009% (inactive),–
CC(=O)N1Cc2ccccc2CC2(CCN(Cc3ccc(O)cc3)CC2)C1,-17.4% (inactive),–
CCOC(=O)c1ccc(NC(=O)c2c(NCc3cccc(OC)c3)sc3c2CCC3)cc1,–,inactive
Cc1ccc(NC(=O)CCCn2c(=O)c3cccn3c3ccccc32)cc1Cl,-22% (inactive),–
